# Where “and” joins values, the source holds several entries; their conditions need not be identical. Identical values can stand only once. About 540 (0.36%) of roughly 150,000 compounds showed an effect of 50% or more. The entries come from a sample that favours strong results as a whole.
# System: Plasmodium falciparum
# Assay: Primary screen in NF54 nanoGlo assay, in single point, at 2uM, 72h; a lower Z score goes with more inhibition
# Assay type: functional, Erythrocyte
# Details: timepoint 72 hour
Compound,% Inhibition,Z score,Z score (2 µM)
COc1cc2c(cc1OC)CN(C(=O)c1ccc(N3CCOCC3)nc1)CC2,2%,-0.32,
O=C(Nc1c(S(=O)(=O)c2ccccc2)c2nc3ccccc3nc2n1CCc1ccccc1)c1ccc(Cl)cc1,101%,-8.88,
COc1cc(Cl)c(C)cc1NC(=O)c1cc(=O)n(-c2ccc(C)cc2)[nH]1,53%,-6.9,
O=C(c1ccc(O)cc1)N1CCN(Cc2ccccn2)[C@@H]2CS(=O)(=O)C[C@@H]21,3%,-0.42,
C[C@H](NCC1(c2c(F)cccc2F)CC1)c1cnn(C)c1,-3%,0.45,
CC(=O)c1ccc(NC(=O)c2cc3n(n2)CCCO3)cc1,-7%,1.13,
O=C(NCC1CCOCC1)c1ccc(-c2ccc(Cl)cn2)cc1,7%,-1.01,
O=c1[nH]c2ccsc2c(=O)n1CCc1ccccc1,33%,-4.74,
NC(=O)CO[C@H]1CCOC[C@H]1NC(=O)c1ccc(Oc2ccccc2)o1,4%,-0.64,
CC1=NN(c2ccccc2)C(=O)C12Cc1ccc(Cl)cc1N1CCCCC12 (stereo unspecified),8%,-1.22,
CCC(CC)N(Cc1ccc2c(c1)OCO2)C(=O)Cc1cccnc1,23%,-2.95,
CCN1CCN(c2cccc(NC(=O)c3ccc4[nH]c5ccccc5c(=O)c4c3)c2)CC1,92%,-9.25,
COC(=O)c1ccc(C[N+]2(C[C@H]3COC4(CCCCC4)O3)CCCC2)cc1,-5%,,0.44 and 0.65
COc1ncnc(OC)c1CNc1cnn(C)c1,35%,-0.52,
FC(F)(F)c1ccc(-c2nc(CN(Cc3ccccc3)Cc3ccccc3)cs2)cc1,0%,0.08,
COc1ccc(CN2C(=O)c3cc(-c4ccc(OC)cc4)nn3C[C@@]2(C)C(=O)NCc2ccccc2)cc1,6%,-0.96,
O=C(Nc1cc(Br)cc(C(F)(F)F)c1)c1ccnnc1,-2%,0.3,
COc1ccc(C(=O)c2ccccc2C(=O)Nc2cn[nH]c2)cc1,-8%,1.57,
NC(=O)c1ccccc1NC(=O)C1CCN(c2cc(N3CCCC3)ncn2)CC1,7%,-1.36,
O=S(=O)(c1ccc2c(c1)OCCO2)N1CC[C@H](Oc2ccncc2Cl)C1,-7%,1.4,
C[C@@]1(C(=O)NC2CCCCCCC2)Cn2c(ccc2-c2ccccc2)C(=O)N1Cc1ccco1,7%,-0.83,
Cc1ccc(-n2nnnc2C2(NC(C)C)CCCC2)cc1,-3%,0.43,
CNS(=O)(=O)CC1CCCN1CC1CCC(C)O1 (stereo unspecified),-5%,0.75,
COc1cc(-c2n[nH]cc2CN(C[C@H]2CCC(=O)N2)C(C)C)cc(OC)c1OC,-18%,1.93,
O=C(Cc1ccccc1)N1CCN(c2cc(N3CCCC3)ncn2)CC1,-8%,0.94,
CCCN1CCn2nc(-c3nc4cc(OC)ccc4[nH]3)cc2C1,-3%,0.27,
COc1ccc(-c2nc(C)c(C(=O)Nc3n[nH]c(CC(C)C)n3)s2)cc1OC,15%,-2.32,

Compound,% Inhibition,Z score,Z score (2 µM)
COC(=O)[C@H](CS(=O)(=O)Nc1cc(C)n(C)n1)c1ccccc1,3%,-0.46,
NC(=O)CC(=O)Nc1ncc(-c2ccccc2F)s1,4%,-0.56,
Cc1nc(O)cc(CN2CCCCC2)n1,-11%,1.95,
Cn1cc(Br)c2nc[nH]c(=O)c21,-14%,1.39,
Cc1cc(=O)[nH]c(-n2nc(C3CC3)cc2NC(=O)C(C)(C)Oc2ccc(Cl)cc2)n1,84%,-15.44,
Cc1cccc2[nH]c(COCC(=O)NC[C@H]3CCCN(C)C3)nc12,14%,-1.8,
Cc1cnc([C@H](C)N2CCC(S(=O)(=O)N3CCCC3)CC2)o1,-14%,2.67,
Cc1cc(N(C)C(=O)c2nccn3ccnc23)ccc1Br,26%,-3.49,
Cc1noc(CNC(=O)c2ccc3[nH]c(=O)[nH]c3c2)n1,-7%,1.3,
COc1cc(CNCCN2CCOCC2)ccc1OCc1cccc(C)c1,42%,-5.6,
CNC(=O)CCCC(=O)Nc1ccc(Br)cc1O,-9%,0.88,
O=C(NCCOc1ccccc1)c1ccc(C(=O)NCCOc2ccccc2)s1,56%,-0.3,
CCN1C(=O)c2ccccc2N2C(=O)CC[C@@]12C(=O)Nc1nccs1,8%,-0.95,
N#Cc1cccc(S(=O)(=O)N2CCCCCCC2)c1,4%,-0.83,
O=C(Cn1ncn2nc(-c3ccccc3)cc2c1=O)N1CCCCC1,-20%,1.75,
Oc1nc(-c2cccc(C(F)(F)F)c2)sc1-c1ccccc1,59%,0.06,
Cc1ccc([C@H](C)NC(=O)CCc2ccc3[nH]cnc3c2)cc1,-2%,0.33,
O=C(O)c1ccccc1-c1cc(O)cc(CC[C@H]2CCCCN2)c1,-15%,2.8,
Cc1ccnc(N2CCC(O)(Cn3ccnc3)CC2)n1,-12%,1.12,
Cc1cccc(CN2CCC[C@H](C(=O)c3ccc4c5c(cccc35)CC4)C2)n1,58%,-11.5,
Cn1ncc(Cl)c1C(=O)NCc1cccnc1Oc1ccc(F)c(F)c1,-3%,0.62,
Cc1ccc(S(=O)(=O)c2cn(Cc3ccccc3)c3cc(N4CCCCC4)c(F)cc3c2=O)cc1,-24%,2.28,
C[C@@H](NCCCn1ccnc1)c1ccc(Cl)cc1,-4%,0.5,
Fc1ccc(C2=C[C@@H](c3ccc(Cl)cc3)N3N=C(c4ccc(Cl)cc4)NC3=N2)cc1,96%,-14.66,
CC(C)(C)OC(=O)N1CC(OC(=O)CC2(CS(C)(=O)=O)CC2)C1,-13%,1.78,
Nc1ncnc(NCCc2ccccc2)n1,2%,-0.24,

# From ChEMBL document CHEMBL4888484, “Replenishing the malaria drug discovery pipeline: Screening and hit evaluation of the MMV Hit Generation Library 1 (HGL1) against asexual blood stage Plasmodium falciparum ,using a nano luciferase reporter read-out” (2022)
